Reference: the supplement of paper PMC3545927
The other results are listed elsewhere or left out. How many sequences the whole screen found active is unknown.

Target: furin, P09958
Assay: furin cleavage Z-score vs untreated control; higher = more cleavage, active = 3.5 or more, inactive = 1 or less, 8 variable residues between constant flanks
In short: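 Peptides 8 residues long, fused to a cDNA oligonucleotide, were fixed to magnetic beads by the N-terminus and exposed to purified furin. The 0.01 ml reactions contained 50 mM HEPES pH 7.5 with CaCl2 and NaCl at 1:10 enzyme:substrate and ran 7.5, 15 or 30 min. For the cleavage Z-score, log counts of sequenced released DNA were compared with furin-free reactions, lowess-adjusted and scaled by median absolute deviation.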

Sequence of furin, P09958 (P09958 whole entry): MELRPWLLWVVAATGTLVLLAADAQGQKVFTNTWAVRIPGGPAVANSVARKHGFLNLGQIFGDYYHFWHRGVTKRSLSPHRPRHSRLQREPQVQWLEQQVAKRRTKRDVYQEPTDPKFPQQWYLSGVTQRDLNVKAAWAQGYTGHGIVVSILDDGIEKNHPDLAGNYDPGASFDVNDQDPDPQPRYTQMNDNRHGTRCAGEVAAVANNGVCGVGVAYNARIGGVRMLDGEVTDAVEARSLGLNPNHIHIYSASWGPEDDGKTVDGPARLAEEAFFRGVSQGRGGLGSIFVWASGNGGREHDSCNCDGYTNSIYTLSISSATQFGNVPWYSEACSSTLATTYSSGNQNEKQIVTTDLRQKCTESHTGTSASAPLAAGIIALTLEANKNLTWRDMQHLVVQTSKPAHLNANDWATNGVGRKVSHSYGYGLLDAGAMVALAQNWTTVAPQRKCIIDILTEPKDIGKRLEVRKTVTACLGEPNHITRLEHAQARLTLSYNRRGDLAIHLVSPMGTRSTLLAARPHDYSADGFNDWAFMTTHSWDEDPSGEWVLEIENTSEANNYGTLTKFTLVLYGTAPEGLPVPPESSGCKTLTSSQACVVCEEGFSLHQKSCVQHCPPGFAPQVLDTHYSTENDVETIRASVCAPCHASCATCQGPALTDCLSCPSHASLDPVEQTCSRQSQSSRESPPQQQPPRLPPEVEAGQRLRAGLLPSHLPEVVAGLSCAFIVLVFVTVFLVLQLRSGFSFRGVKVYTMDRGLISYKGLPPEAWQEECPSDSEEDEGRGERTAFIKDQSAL

Sequence | furin cleavage Z-score (7.5 min) | furin cleavage Z-score (15 min) | furin cleavage Z-score (30 min)
CATWMNSTGFAGNASASA [HC437] | 0.658 (inactive) | 2.27 | -0.141 (inactive)
CATTPCSGSDAGNASASA [HC1931] | -0.759 (inactive) | -0.942 (inactive) | -0.913 (inactive)
CARHIRKRRSAGNASASA [FS-1157] | 13.5 (active) | 13.3 (active) | 9.11 (active)
CARPKRYFTIAGNASASA [FS-2579] | -0.409 (inactive) | -0.643 (inactive) | -0.0555 (inactive)
CARPSRKRRSAGNASASA [FS-1070] | 12.8 (active) | 11.6 (active) | 9.65 (active)
CARPKRADTFAGNASASA [FS-2054] | 5.65 (active) | 7.21 (active) | 7.85 (active)
CARPKRCPRSAGNASASA [FS-2055] | 7.03 (active) | 6.47 (active) | 5.65 (active)
CARPSGMFDSAGNASASA [HC914] | -0.826 (inactive) | -0.415 (inactive) | -0.285 (inactive)
CARPKRLDSAAGNASASA [FS-2578] | -0.648 (inactive) | -0.15 (inactive) | 0.332 (inactive)
CASTPCSALLAGNASASA [HC2545] | 0.599 (inactive) | 1.06 | 0.284 (inactive)
CATTPLARAAAGNASASA [HC1565] | -0.63 (inactive) | 1.08 | -0.687 (inactive)
CADITKLLLAAGNASASA [HC604] | -1.43 (inactive) | 0.163 (inactive) | 0.0126 (inactive)
CAGERRKRRSAGNASASA [FS-425] | 14.4 (active) | 13.6 (active) | 11 (active)
CAEISRKRRSAGNASASA [FS-649] | 10.9 (active) | 9.94 (active) | 7.56 (active)
CAEFERRWRSAGNASASA [FS-230] | -1.8 (inactive) | -0.415 (inactive) | 0.059 (inactive)
CAEIKRKWRSAGNASASA [FS-21] | 2.15 | 3.65 (active) | 5.04 (active)
CAAGKRVYYLAGNASASA [HC1559] | -0.901 (inactive) | 0.829 (inactive) | -0.892 (inactive)
CAAGKRKRRSAGNASASA [FS-1299] | 12.8 (active) | 14.7 (active) | 10.5 (active)
CAGSHMKRRSAGNASASA [FS-659] | -0.564 (inactive) | 0.785 (inactive) | 1.98
CAEVACHRPSAGNASASA [HC2343] | 0.99 (inactive) | 0.762 (inactive) | 1.27
CACPTDCFRKAGNASASA [HC451] | 0.183 (inactive) | -0.762 (inactive) | -0.961 (inactive)
CAVVLVGLMAAGNASASA [HC571] | -0.371 (inactive) | 0.0646 (inactive) | -0.205 (inactive)

Sequence | furin cleavage Z-score (7.5 min) | furin cleavage Z-score (15 min) | furin cleavage Z-score (30 min)
CASLHSYSPGAGNASASA [HC1607] | -1.22 (inactive) | 0.427 (inactive) | 0.0666 (inactive)
CARKKRSVVVAGNASASA [DV4] | 9.41 (active) | 10.1 (active) | 9.47 (active)
CARCRRCVVVAGNASASA [FS-2327] | -0.669 (inactive) | 0.654 (inactive) | 1.36
CAEVVTSTVVAGNASASA [HC2230] | -0.163 (inactive) | -0.129 (inactive) | -0.367 (inactive)
CAPTSGDVVVAGNASASA [HC874] | -0.612 (inactive) | 0.813 (inactive) | -0.497 (inactive)
CAFTPSPVVVAGNASASA [HC415] | -0.406 (inactive) | -0.269 (inactive) | -0.296 (inactive)
CARVKRSVVVAGNASASA [FS-2840] | 8.15 (active) | 9.71 (active) | 8.81 (active)
CARVKKSVEVAGNASASA [FS-3118] | 4.33 (active) | 7.31 (active) | 8.17 (active)
CARVVTSTWVAGNASASA [HC2153] | 1.81 | 1.03 | 0.0503 (inactive)
CAEVTTSTWVAGNASASA [HC2198] | -0.604 (inactive) | 0.139 (inactive) | -0.711 (inactive)
CAPRKKRTVVAGNASASA [HC1324] | 11.4 (active) | 13.7 (active) | 11.3 (active)
CAEVPCHVPSAGNASASA [HC2370] | -0.196 (inactive) | 0.881 (inactive) | 0.0659 (inactive)
CAVIPTSGDVAGNASASA [HC873] | -1.48 (inactive) | -0.378 (inactive) | 1.84
CAYRLWHYPCAGNASASA [HC467] | 0.186 (inactive) | 0.568 (inactive) | 0.0366 (inactive)
CAVVCFSMSYAGNASASA [HC86] | -0.132 (inactive) | 1.31 | 0.28 (inactive)
CADIEVVTSTAGNASASA [HC2284] | -0.624 (inactive) | -0.333 (inactive) | -1.16 (inactive)
CAPRCLVDYPAGNASASA [HC463] | 0.288 (inactive) | -0.558 (inactive) | -0.868 (inactive)
CAMEECSQDLAGNASASA [HC1751] | -0.0304 (inactive) | -0.261 (inactive) | 0.894 (inactive)
CASTPCSAHFAGNASASA [HC2567] | 1.04 | -0.481 (inactive) | 1.8
CARVKKSPPEAGNASASA [FS-2196] | 3.38 | 4.49 (active) | 5.53 (active)
CARVVLSGKPAGNASASA [HC1003] | -0.899 (inactive) | -0.703 (inactive) | -0.908 (inactive)
CARVKKEWEEAGNASASA [FS-1871] | -0.778 (inactive) | -0.527 (inactive) | -1.03 (inactive)
